Bioassay records from PubChem BioAssay.
Rows were chosen to be rich in hits. Some 4.8% of all compounds tested hit in one or more screens of this group.
CSC inhib: cancer stem cell viability inhibitors, primary screen, luminescence | cancer stem cell-like cells viability | inhibition, % at 7.5 µM | 300,000 tested, 1.1% active | AID 2717, 2010; in the data active = inhibition above about 75%; inconclusive = no clear call, values can overlap the other calls; tested in HMLE shEcad cells
Mdm2 MdmX PPI: inhibitors of human Mdm2-MdmX association, primary screen, cell-based, luminescence, split luciferase, SaOS-2, uHTS; Protein Mdm4 (Homo sapiens) + E3 ubiquitin-protein ligase Mdm2 (Homo sapiens), …; SaOS-2 split-luciferase Mdm2/MdmX complementation; inhibition, % at 8 µM; 330,000 tested, 3% active;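 active = inhibition of at least 50% at 8 µM in the primary screen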
MPTP block: mitochondrial permeability transition pore inhibitors, primary screen, biochemical, isolated mouse mitochondria, absorbance. Ca2+ swelling absorbance, 30 min. 360,000 tested, 1.4% active. inhibition, % at 10 µM. AID 602449, 2012;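 active = inhibition of 50% or more, scaled per plate between neutral and stimulator controls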;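 also: 0% = DMSO wells given calcium and 100% = 1 mM EGTA wells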
Calb FLC: C. albicans growth inhibition with fluconazole, primary screen, CaCi-2 strain, Alamar Blue fluorescence; C. albicans CaCi-2 (fluconazole-resistant clinical isolate) + fluconazole, 48 h; growth inhibition, % (no concentration beside the values); 300,000 tested, 0.57% active;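 active = growth inhibition above about 58% in most replicates, limit read from the data, passing the limit was not always enough; inconclusive = exactly half the replicates above a set limit; inactive = most replicates below a set limit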;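 also: all wells also contain fluconazole at 8 µg/ml as a sub-toxic cotreatment; 0% = median of DMSO wells and 100% = median of geldanamycin control wells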
Beta apoptosis: inhibitors of cytokine-induced beta cell apoptosis, primary screen, luminescence; 300,000 tested, 0.8% active; protection from apoptosis, % (concentration not given with the values); INS-1E cytokine-induced death, ATP luminescence, 48 h; percent of positive-control rescue, neutral wells zero;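 active = Every replicate reaches about 75%, or at least half do and their mean reaches it too, limit read from the data; inconclusive = At least half of replicates reach the limit but their mean does not; inactive = Under half of replicates reach the limit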;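 also: 0% = cytokine-treated negative control wells and 100% = positive control rescue; higher means more ATP so stronger rescue from cytokine killing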
Mdm2-MdmX conf: Mdm2-MdmX complex disruptors, retested hits, confirmation, luminescence, single concentration; Mdm2-MdmX binding, luminescent assay; AID 489028, 2010; shares compounds with Mdm2 MdmX PPI; inhibition, % at 8 µM; 10,000 tested, 55% active; in the data active = inhibition above about 40%
FLuc counter: full-length luciferase signal inhibition, confirmation, counter-screen for Mdm2/MdmX interaction inhibitor project, cell-based, single concentration, SaOS-2 | shares compounds with Mdm2 MdmX PPI | SaOS-2 full-length luciferase counterscreen, luminescence | inhibition, % at 8 µM | 6,200 tested, 77% active;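 active = mean inhibition at 8 µM reaching about 37%, which flags the compound as non-specific, limit read from the data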;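 also: p53-null SaOS-2 cells with luciferase driven by a doxycycline-inducible promoter; compound on cells about two nights before reading with doxycycline added after day one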
Rh123 counter: fluorescence retest of MPTP screen hits in isolated mitochondria, single concentration; AID 624504, 2012; 5,000 tested, 78% active; shares compounds with MPTP block; membrane potential, Rhodamine 123 fluorescence; inhibition, % at 10 µM; in the data active = inhibition above about 22%;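 also: 0% = DMSO vehicle and 100% = positive control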
MPTP abs DR: mitochondrial permeability transition pore inhibitors, dose response, biochemical, absorbance, uHTS hits | shares compounds with MPTP block | isolated mitochondria swelling | IC50, µM | 780 tested, 58% active | AID 651561, 2012; in the data active = IC50 below about 20 µM
MPTP counter DR: fluorescent counter-screen in isolated mitochondria, dose response, counter-screen for MPTP inhibitor project, biochemical, fluorescence, uHTS hits | IC50, µM | isolated mitochondria counterscreen, fluorescence read-out | 780 tested, 49% active | shares compounds with MPTP block; in the data active = IC50 below about 80 µM
Starred values were filed as active, the others as inactive.

For COc1ccc(OC)c(C(=O)COC(=O)COc2ccccc2F)c1 the results were Mdm2 MdmX PPI 1.3 and MPTP block -0.5.
Screening O=C(Nc1nnc([C@@H]2C[C@H](O)[C@@H](CO)O2)s1)c1cccc(Cl)c1 returned MPTP block -1.9.
Screening N#Cc1c(Cl)nsc1NC(=O)c1ccccc1 returned CSC inhib 46.0, Mdm2 MdmX PPI 76.1*, MPTP block 77.5*, Calb FLC 106.2*, Beta apoptosis 77.9*, Mdm2-MdmX conf 51.6*, FLuc counter 70.5* and Rh123 counter 89.3*.
For Cc1ccc2sc(N(CCCN(C)C)C(=O)c3ccc(S(=O)(=O)N4CCCCCC4)cc3)nc2c1C the results were CSC inhib 77.1*, Mdm2 MdmX PPI 62.6*, MPTP block 58.0*, Calb FLC -8.0, Mdm2-MdmX conf 36.5, FLuc counter 88.6*, Rh123 counter -16.2, MPTP abs DR inactive and MPTP counter DR 63.9*.
CC(=O)Nc1ccc(-c2csc(N/N=C\c3ccncc3)n2)cc1 was read as CSC inhib -2.3, Mdm2 MdmX PPI 14.7, MPTP block 2.5, Calb FLC 0.4 and Beta apoptosis 1.5.
`CCOc1ccc(C(=O)NCC(=O)NNC(=O)c2ccco2)cc1OCC` gave CSC inhib -8.6, Mdm2 MdmX PPI 0.2, MPTP block -2.2 and Beta apoptosis -7.6.
For CN1CCN(C2=Cc3ccc(Cl)cc3Sc3ccc(F)cc32)CC1 the results were CSC inhib 120.5*, Mdm2 MdmX PPI 59.8*, MPTP block 94.7*, Calb FLC 28.8, Beta apoptosis 8.7, Mdm2-MdmX conf 29.4 and Rh123 counter -9.4.
For Cc1cc(Nc2cccc(F)c2)nc(NCc2ccccc2)n1 the results were CSC inhib 39.0, Mdm2 MdmX PPI 66.3*, MPTP block 92.4*, Calb FLC 45.4, Beta apoptosis 105.9*, Mdm2-MdmX conf 24.8 and Rh123 counter 73.4*.
Screening N#Cc1ccc(NC(=O)Nc2ccc(Cl)cc2)cc1 returned Mdm2 MdmX PPI 84.8*, MPTP block 105.0*, Calb FLC 52.6, Beta apoptosis 105.3*, Mdm2-MdmX conf 88.4*, FLuc counter 44.7* and Rh123 counter 88.9*.
Screening CCCc1ccc(C2C3=C(CC(C)(C)CC3=O)NC3=C2C(=O)c2ccccc23)cc1 (configuration not stated) returned CSC inhib 88.7*, Mdm2 MdmX PPI 76.0*, MPTP block 80.7*, Calb FLC 105.5*, Beta apoptosis 34.9, Mdm2-MdmX conf -2.0 and Rh123 counter 52.4*.
